From PubChem BioAssay
A1 inh – inducers of caspase activity in MEF A1-2A-BIM cells, primary screen, A1 inhibitor project, cell-based, CaspaseGlo luminescence | 0.51% of 21,000 active | caspase activation, % (concentration not given with the values) | AID 2241, 2010 | caspase-Glo luminescence, 3 h; percent of clofoctol signal, DMSO as zero;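 active = most replicate scores above 10, or exactly half above 10 with mean activity above 10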;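 note: effector caspase 3 and 7 activity cleaving a DEVD luciferin substrate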
BJeLR viab HTS – BJeLR cell viability loss, primary screen, luminescence, CellTiterGlo ATP. BJeLR fibroblasts viability, 48 h; HRASV12, hTERT and SV40 LT/ST transformed. viability loss activity score, % (no concentration beside the values). 0.64% of 30,000 active; in the data active = viability loss activity score above about 50%;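 note: higher score means fewer live cells and less ATP luminescence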
Numbers stand for hits; - = inactive; . = no result given. The list is not random: actives were taken first. Their share in the collection is about 0.9%.

SMILES	A1 inh	BJeLR viab HTS
N#CC(C#N)=Cc1ccc(O)c(O)c1	-	-
CC[C@@]12CCCN3CC[C@]4(c5cccc(OC)c5N(C(C)=O)[C@@H]4CC1)[C@H]32	-	-
C[C@]12CC[C@H]3[C@@H](CC[C@]4(O)C[C@@H](O)CC[C@]34C=O)[C@@]1(O)CC[C@@H]2C1=CC(=O)OC1	-	82.3
Cn1c(CCN)nc2ccccc21	-	-
CC(=O)O[C@@H](c1nc2ccccc2c(=O)n1[C@@H]1C[C@@]2(OC1=O)c1ccccc1N1C(=O)[C@H](C)N(O)[C@@H]12)C(C)C	-	-
CSC1=NN1c1cc(C)nc(N)n1	-	-
C[C@]12C=CC(=O)C=C1CCC1C2CC[C@]2(C)C(=O)CCC12 (stereo partly drawn)	-	-
O=C1c2ccccc2-c2cccc3cccc1c23	-	73.7
C[C@@H]1O[C@@H](O[C@H]2[C@H](O)[C@@H](O)[C@H](O[C@@H]3C=C4CC[C@@H]5C(CC[C@]6(C)[C@@H](c7ccc(=O)oc7)CC[C@]56O)[C@@]4(C)CC3)O[C@@H]2CO)[C@H](O)[C@H](O)[C@H]1O (stereo partly drawn)	-	124.9
O=C(O)CP(=S)(c1ccccc1)c1ccccc1	-	-
COC[C@H]1OC(=O)c2coc3c2[C@@]1(C)C1=C(C3=O)C2CCC(=O)[C@@]2(C)C[C@H]1OC(C)=O (stereo partly drawn)	51.9	-
CCN1CC2(COC)CCC(O)C34C5CC6C(OC)CC(O)(C5C6O)C(C(OC)C23)C14 (stereo not drawn)	-	-
CO[C@H]1[C@H](O)[C@H](O[C@H]2CC[C@]3(C)C4CC[C@]5(C)[C@H](C6=CC(=O)OC6)CC[C@]5(O)C4CC[C@@H]3C2)O[C@@H](C)[C@@H]1O (stereo partly drawn)	-	115.8
CO[C@H]1C[C@H](OC2CCC3(C)C4CCC5(C)C(C6=CC(=O)OC6)CC(OC(C)=O)C5(O)C4CC[C@H]3C2)O[C@@H](C)[C@@H]1O (stereo partly drawn)	-	98.9
O=C(NC(=O)c1ccccc1Cl)Nc1ccc2c(c1)S(=O)(=O)C=C2	-	-
CCc1nc2ccccc2c(=O)n1-c1ccccc1Cl	-	-
CC[C@@H]1/C=C\C=C\C[C@H](C)C(O)[C@](C)(O)C(=O)[C@H](C)C(O)[C@H](C)C(=O)[C@H](C)[C@@H](O)[C@H](C)/C=C/C(=O)O[C@H]2[C@@H](C)[C@@H](CC1)O[C@@]1(CC[C@@H](C)[C@@H](C[C@H](C)O)O1)[C@@H]2C (stereo partly drawn)	-	-
O=C(CCNS(=O)(=O)c1ccccc1)Nc1ccc(Br)cc1C(=O)c1ccccc1	-	-
N#CC(C#N)=NNc1ccc(OC(F)(F)F)cc1	-	85.9
CC(C)(C)c1cc(C=C(C#N)C#N)cc(C(C)(C)C)c1O	-	71.2
COC(=O)c1ccc(OP2(=O)COc3ccccc3OC2)cc1	-	-
CSc1nc(-c2ccc(Cl)cc2)nn1C(=O)N(C)C	-	-
COc1ccc(C[C@H]2NC[C@H](O)[C@H]2OC(C)=O)cc1	12.8	117.4
O=C1NC(=O)C(=C/C=C/c2ccccc2)C(=O)N1	-	-
COC[C@H]([C@@H](O)[C@@H](O)C(=O)NCC[C@@H](C)c1nc(/C=C/C[C@H]2OC3(C[C@H](O)[C@H]2C)OC([C@@H](C[C@@H](O)[C@@H](C)[C@@H](O)[C@@H](C)/C=C(C)/C(C)=C/C=C/C(C)=C\C#N)OC)[C@@H](OP(=O)(O)O)C3(C)C)co1)N(C)C (stereo partly drawn)	-	69.5
SMILES	A1 inh	BJeLR viab HTS
S=C(Nc1ccccc1)N1CCCCC1c1cccnc1 (stereo not drawn)	-	-
C[C@@H]1O[C@@H](O[C@H]2C[C@@H](O)[C@]3(CO)[C@H]4[C@H](O)C[C@]5(C)[C@@H](C6=CC(=O)OC6)CC[C@]5(O)[C@@H]4CC[C@]3(O)C2)[C@H](O)[C@H](O)[C@H]1O	-	103.9
C/C(CC(c1ccccc1)c1c(O)c2ccccc2oc1=O)=N/O (stereo not drawn)	-	-
COC(=O)CC1=C(C(=O)OC)C2(C(=O)Nc3ccccc32)C(C(=O)OC)=C(N)O1 (stereo not drawn)	-	-
C/C=C/[C@@H]1[C@H]2C[C@@H](C)CC[C@@H]2C(C)=C[C@H]1C(=O)c1c(O)c(-c2ccc(O)cc2)c[nH]c1=O	-	-
COC(=O)[C@@]1(O)C[C@@H]2O[C@@]1(C)n1c3ccccc3c3c4c(c5c6ccccc6n2c5c31)C(=O)NC4	13.2	.
C/C1=C/C(=O)O[C@@H]2C[C@@H](CC[C@H](C)/C=C\CC1)O[C@@](O)([C@@H]1CSC(=O)N1)C2	23.1	-
Cc1ccccc1OCCCn1cc(C(=O)C(C)(C)C)c2ccccc21	.	-
C[C@@H]1O[C@@H](OC2CCC3(C)C4CCC5(C)C(C6=CC(=O)OC6)CCC5(O)C4CC[C@H]3C2)[C@H](O)[C@H](O)[C@H]1O (stereo partly drawn)	-	100.6
C[C@H]1O[C@@H](O[C@H]2[C@@H](O)C[C@H](O[C@H]3[C@@H](O)C[C@H](O[C@H]4CC[C@@]5(C)[C@H](CC[C@@H]6[C@@H]5CC[C@]5(C)[C@@H](C7=CC(=O)OC7)CC[C@]65O)C4)O[C@@H]3C)O[C@@H]2C)C[C@H](O)[C@@H]1O	-	134.3
CCOC(=O)C1=NN(c2ccc(C)cc2)C2c3cccc4cccc(c34)C12 (stereo not drawn)	-	-
C=C1[C@@H](C)[C@H]2[C@H](Cc3ccccc3)NC(=O)[C@]23[C@H](OC(C)=O)C=C[C@](C)(O)C(=O)[C@@H](C)C/C=C/[C@H]3[C@@H]1O	15.8	-
CC[C@@]1(O)C(=O)OCc2c1cc1n(c2=O)-c2cc3ccccc3nc2C1	-	120.8
Cc1cc(-n2c(=S)[nH]c3ccccc3c2=O)ccc1Br	-	-
COc1cc[n+](OC(=O)N2CCCCC2)c(C)c1	-	-
C/C=C\C(C)=C\[C@H](C)C(=O)C[C@H](O)CC1CC(=O)NC(=O)C1	-	-
C[C@H]1OC(O[C@H]2[C@@H](O)CC(O[C@H]3[C@@H](O)C[C@H](O[C@H]4CC[C@]5(C)C6CC[C@]7(C)[C@@H](C8=CC(=O)OC8)[C@@H](O)C[C@]7(O)[C@@H]6CC[C@@H]5C4)O[C@@H]3C)O[C@@H]2C)C[C@H](O)C1O (stereo partly drawn)	-	98.4
OC[C@H]1O[C@@H](Oc2c[nH]c3ccc(Br)c(Cl)c23)[C@H](O)[C@@H](O)[C@H]1O	-	-
CC(C)c1cc2c(cc1O)[C@@]1(C)CCCC(C)(C)[C@@H]1CC2O (stereo partly drawn)	-	-
O=C(CCN1CCOCC1)NC=Nc1cccnc1	-	-
c1ccc2c(c1)cc1ccc3cccc4ccc2c1c34	-	-
C=CC(C)(C)[C@]12C=C(OC)C(=O)N3/C(=C/c4cnc[nH]4)C(=O)N[C@@]31N(OC)c1ccccc12	-	-
COC(=O)[C@@]12C(=O)C(C)C(=O)[C@]1(C)C(C)=C[C@H]1[C@]3(C)CC[C@H](OC(C)=O)C(C)(C)[C@H]3CC[C@@]12C (stereo partly drawn)	-	-
